# “And” between values parts separate entries of the source, which are not always exact repeats. Identical values can stand only once. Records with an inconclusive call do not appear. The source made the active and inactive calls. Unless noted, no rule for the calls is given here.
# Key:
# [1] = growth inhibition of DIPG cells – cell-based, MIPE4.0 library, CellTiter-Glo luminescence, qHTS (AID 1347066; cut-off not given, nearly all actives have AC50 up to about 30 µM;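 also: cells exposed to compound for 48 hours before readout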); details: SU-DIPG-VI viability, CellTiter-Glo ATP luminescence
# [2] = viability loss with induced miR-34 in A549 – imaging, A549 dox-inducible miR-34, nuclei and caspase counts, primary screen (AID 1347080;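 active = compounds whose cell count with miR-34 switched on is under 0.7 times the count with it off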); details: A549 miR-34 inducible, Hoechst nuclei count, 48 h
# [3] = viability loss in pontine glioma line – cell-based, SU-DIPG-IV, MIPE4.0, CellTiter-Glo, qHTS, dose response (AID 1347063; cut-off not given, nearly all actives have AC50 up to about 30 µM;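 also: compound exposure lasted 48 hours before the viability readout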); details: CellTiter-Glo ATP luminescence
# [4] = biological target: ATP-dependent translocase ABCB1 (Homo sapiens) (UniProt P08183); test: P-glycoprotein substrate transport blockade – cell-based (AID 377; in the data active = fluorescence slope change above about 50%); details: MDR1-expressing cells, fluorescent substrate accumulation slope; stronger effect = higher value; concentration not given here
# [5] = P. berghei load reduction in hepatocytes – cell-based, HepG2, luciferase luminescence, HepG2 viability, primary screen (AID 624349; in the data active = parasite load remaining mostly below about 12%, no sharp cut-off; inactive = mostly above about 10%;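 also: 100% = mean of DMSO negative control wells on the same plate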); details: P. berghei liver stage in HepG2, luciferase luminescence, concentration not given here; parasite load remaining: stronger effect = lower value; viability: measured here: HepG2 viability without parasites
# [6] = MELAS cybrid and Rieske KO viability enhancers – cell-based, MELAS cybrids, Rieske KO mouse fibroblasts, CellTiter-Glo, primary screen (AID 1508586;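 active = mean z-score across replicates of 1.96 or higher in either the MELAS or the Rieske mutant cell line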;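 also: z relative to plate mean and SD of compound and empty wells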); details: low glucose
# [7] = galactose survival enhancers in mitochondrial complex I cybrids – cell-based, galactose medium, ATP luminescence, primary screen (AID 1645843;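 active = z-score of at least 1.8 in each of two replicates, scored against plate mean and spread of sample wells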;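 also: positive z means more ATP and so rescue of galactose-driven cybrid death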); details: complex I mutant cybrid cells, 72 h, stronger effect = higher value
# [8] = compounds altering circadian rhythm period length – cell-based, LOPAC library, luminescence reporter (AID 2774); details: circadian reporter cells, at 7 µM, actives lie on both sides;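 also: values are relative to mean of DMSO wells on each plate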
# [9] = system: Hepatitis C virus NS3 helicase; test: blockers of NS3h binding to ssDNA – biochemical, fluorescence polarization, LOPAC1280 library, primary screen (AID 687035; in the data active = inhibition above about 37%); details: Purified HCV NS3 helicase, Cy5-dT15 ssDNA binding fluorescence polarization; stronger effect = higher value; concentration not given here
# [10] = compounds altering Cy5-DNA-NS3h complex signal – biochemical, LOPAC1280, artefact control for HCV NS3 helicase inhibitor project (AID 687037); details: Cy5-DNA-NS3h complex fluorescence interference counterscreen
# [11] = blockers of cellular phospholipid synthesis – cell-based, LOPAC library, screen 4, primary screen (AID 1347384); details: animal cells, phospholipid biosynthesis inhibition screen; at 10 µM
# [12] = compounds altering viability of human ES cells (AID 493140); details: human embryonic stem cell survival screen; stronger effect = higher value;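 also: cells exposed to compounds for four days before counting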
# [13] = chitosan synthesis blockers in C. neoformans – flow cytometry, Cibacron Brilliant Red staining (AID 1347148); details: Cryptococcus neoformans chitosan, stronger effect = lower value; at 10 µM unless noted;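 also: compound exposure lasted three days at 37 degrees C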
# [14] = measured here: relative caspase fold change +Dox/-Dox
# [15] = measured here: total cells with miR-34 induction, stronger effect = lower value
# [16] = measured here: total cells without miR-34 induction
# Sequence of ATP-dependent translocase ABCB1 (Homo sapiens) (P08183 whole entry, looked up): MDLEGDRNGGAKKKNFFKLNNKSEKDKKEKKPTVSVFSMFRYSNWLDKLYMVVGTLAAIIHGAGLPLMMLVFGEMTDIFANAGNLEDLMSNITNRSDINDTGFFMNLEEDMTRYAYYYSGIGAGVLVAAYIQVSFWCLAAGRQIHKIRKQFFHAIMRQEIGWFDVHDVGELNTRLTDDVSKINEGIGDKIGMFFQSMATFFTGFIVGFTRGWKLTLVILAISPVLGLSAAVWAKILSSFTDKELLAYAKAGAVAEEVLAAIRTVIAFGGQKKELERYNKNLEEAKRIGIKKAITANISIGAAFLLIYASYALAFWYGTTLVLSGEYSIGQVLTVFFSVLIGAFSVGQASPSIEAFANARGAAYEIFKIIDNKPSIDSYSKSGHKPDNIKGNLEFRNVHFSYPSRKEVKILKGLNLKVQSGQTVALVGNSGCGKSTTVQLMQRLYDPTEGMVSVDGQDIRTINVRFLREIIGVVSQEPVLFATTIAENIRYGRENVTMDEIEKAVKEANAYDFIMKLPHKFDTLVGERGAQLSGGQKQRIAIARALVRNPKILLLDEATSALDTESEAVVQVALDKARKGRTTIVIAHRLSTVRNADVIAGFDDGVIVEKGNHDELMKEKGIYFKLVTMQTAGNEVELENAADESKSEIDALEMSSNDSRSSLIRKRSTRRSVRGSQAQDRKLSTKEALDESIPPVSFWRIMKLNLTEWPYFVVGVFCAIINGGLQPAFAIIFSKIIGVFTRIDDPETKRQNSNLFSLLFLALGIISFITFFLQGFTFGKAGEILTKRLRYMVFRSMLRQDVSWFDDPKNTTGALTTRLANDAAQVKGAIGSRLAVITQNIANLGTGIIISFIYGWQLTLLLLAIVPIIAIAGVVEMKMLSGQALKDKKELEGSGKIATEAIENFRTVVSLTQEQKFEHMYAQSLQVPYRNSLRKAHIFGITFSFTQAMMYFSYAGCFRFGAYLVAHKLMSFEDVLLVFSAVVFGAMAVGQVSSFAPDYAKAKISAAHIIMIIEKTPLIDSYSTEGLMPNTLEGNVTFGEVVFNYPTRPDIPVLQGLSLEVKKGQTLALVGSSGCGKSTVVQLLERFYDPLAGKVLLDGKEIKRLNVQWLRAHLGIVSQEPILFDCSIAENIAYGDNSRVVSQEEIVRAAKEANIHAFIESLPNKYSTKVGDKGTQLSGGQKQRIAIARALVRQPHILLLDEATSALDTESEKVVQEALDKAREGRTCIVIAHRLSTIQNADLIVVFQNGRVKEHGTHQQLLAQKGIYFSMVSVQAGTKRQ
compound,measurement,setting,value
C[C@H]1[C@@H](C(=O)C[C@H]2O[C@@H]3O[C@]4(C)CC[C@H]5[C@H](C)CC[C@@H]([C@H]2C)[C@@]35OO4)O[C@@H]2O[C@]3(C)CC[C@H]4[C@H](C)CC[C@@H]1[C@@]24OO3,outcome,[1],inactive
C=C(C)[C@@H]1CCC(C)=C[C@H]1c1c(C)cc(O)cc1O,fold change,"[2]; stronger effect = lower value, cell number ratio, induced over uninduced",0.943 (inactive)
same,fold change,[2]; [14],0.916
same,cell count,[2]; [15],5200
same,cell count,[2]; [16],5510
C=CCO/N=C(/C[C@H]1O[C@@H]2O[C@]3(C)CC[C@H]4[C@H](C)CC[C@@H]([C@H]1C)[C@@]24OO3)[C@H]1O[C@@H]2O[C@]3(C)CC[C@H]4[C@H](C)CC[C@@H]([C@H]1C)[C@@]24OO3,AC50,[3],209 nM (active)
N[C@H]1C[C@@H]1c1ccccc1,fluorescence slope change,[4],55% (active)
same,parasite load remaining,[5],52% (inactive) and 79.2% (inactive)
same,viability,[5],46.6% and 238%
same,z-score,"[6]; MELAS cybrid survival, CellTiter-Glo 48 h, stronger effect = higher value",0.109 (inactive) and -0.281 (inactive)
same,z-score,"[6]; Rieske KO mouse fibroblast survival, CellTiter-Glo 72 h",-0.102 and -1.1
same,z-score,[7],0.92 (inactive)
NC(CP(=O)(O)O)C(=O)O (configuration not stated),period change,[8],-0.025 h (inactive)
same,inhibition,[9],-2% (inactive)
same,fluorescence ratio (interference),[10],1 (inactive)
same,fold change,[2]; stronger effect = lower value,1.01 (inactive)
same,fold change,[2]; [14],2.04
same,cell count,[2]; [15],10500
same,cell count,[2]; [16],10400
same,outcome,[11],inactive
same,z-score,[7],0.29 (inactive)
CCCCCC1OC1C/C=C\CCCCCCCC(=O)O (configuration not stated),survival,[12],100 (inactive)
same,fold change,[2]; stronger effect = lower value,0.986 (inactive)
same,fold change,[2]; [14],1.2
same,cell count,[2]; [15],5980
same,cell count,[2]; [16],6070
same,fold fluorescence,[13],4.22 [at 1 µM] (inactive)
COc1cc(C(O)CN)ccc1O (configuration not stated),period change,[8],-0.145 h (inactive)
same,inhibition,[9],-3% (inactive)
same,fluorescence ratio (interference),[10],1 (inactive)
same,fold change,[2]; stronger effect = lower value,1.05 (inactive)
same,fold change,[2]; [14],2.66
same,cell count,[2]; [15],11000
same,cell count,[2]; [16],10500
same,outcome,[11],inactive
same,z-score,[7],0.4 (inactive)
C=CCN1CCC23c4c5ccc(O)c4O[C@H]2C(=O)CC[C@@]3(O)C1C5 (some centres not stated),period change,[8],-0.035 h (inactive)
same,inhibition,[9],-4% (inactive)
same,fluorescence ratio (interference),[10],1 (inactive)
same,fold change,[2]; stronger effect = lower value,1.07 (inactive)
same,fold change,[2]; [14],1.06
same,cell count,[2]; [15],11300
same,cell count,[2]; [16],10600
same,outcome,[11],inactive
same,z-score,[7],0.37 (inactive)
CCCCC/C=C\C/C=C\C/C=C\C/C=C\CCCC(=O)NCCO,survival,[12],114 (inactive)
same,fold change,[2]; stronger effect = lower value,0.996 (inactive) and 0.983 (inactive)
same,fold change,[2]; [14],0.958 and 0.763
same,cell count,[2]; [15],6110 and 5070
same,cell count,[2]; [16],6130 and 5160
same,fold fluorescence,[13],5.85 (inactive)
CCCCC/C=C\C/C=C\C/C=C\C=C\[C@H](CCCC(=O)O)OO,survival,[12],114 (inactive)
same,fold change,[2]; stronger effect = lower value,0.99 (inactive)
same,fold change,[2]; [14],1.08
same,cell count,[2]; [15],5950
same,cell count,[2]; [16],6010
same,fold fluorescence,[13],5.34 [at 1 µM] (inactive)
CCCCC/C=C\C=C\[C@H](CCCCCCCC(=O)O)OO,survival,[12],87.6 (inactive)
same,fold change,[2]; stronger effect = lower value,0.93 (inactive)
same,fold change,[2]; [14],1.23
same,cell count,[2]; [15],5880
same,cell count,[2]; [16],6320
same,fold fluorescence,[13],5.11 [at 1 µM] (inactive)
NC(CCP(=O)(O)O)C(=O)O (configuration not stated),period change,[8],0.135 h (inactive)
same,inhibition,[9],-3% (inactive)
same,fluorescence ratio (interference),[10],1 (inactive)
same,fold change,[2]; stronger effect = lower value,1.04 (inactive)
same,fold change,[2]; [14],2.08
same,cell count,[2]; [15],10400
same,cell count,[2]; [16],9940
same,outcome,[11],inactive
same,z-score,[7],0.32 (inactive)
